In PubChem BioAssay (Tox21):
Where “and” joins values, the source holds several entries; their conditions need not be identical. Identical values can stand only once. Results filed as inconclusive are left out. Values without a mark were called inactive. Calls of active or inactive are those of the source. Calls come from the whole dose curve; as a rule, active = well fitted cell-killing curve with a large enough effect in the repeat runs; inconclusive = weak or mixed curves, or effect the other way; inactive = flat fitted curve, though single readings scatter.

Experiment: qHTS RealTime-Glo MT Cell Viability Assay in HEK293 cells - 40 hour (AID 1224874); note: nearly all actives have a fitted effect of over 50% in size
Settings: RealTime-Glo luminescence; max response: hits give low values
Text: U.S. Tox21 Program National Center for Advancing Translational Sciences [NCATS] NIH Chemical Genomics Center [NCGC] U.S. Environmental Protection Agency [EPA] National Institutes of Environmental Health Sciences [NIEHS] National Toxicology Program [NTP] U.S. Food and Drug Administration [FDA] Tox21 Assay Overview: Measure of cell viability is critical in the cell-base assay. Analysis of cell viability is necessary for the characterization of cell responses to cytotoxic drugs and environmental stress. A RealTime-Glo MT Cell Viability Assay to monitor cell viability in real time of continues cell culture during 40 hours of compound treatment was used to screen Tox21 10K library compounds in Hek293 cells. The RealTime-Glo MT Cell Viability Assay is a nonlytic, homogeneous, bioluminescent method to measure cell viability in real time using a simple, plate-based method. The assay involves adding NanoLuc luciferase and a cell-permeant prosubstrate to cells in culture. Viable cells reduce the proprietary prosubstrate to generate a substrate for NanoLuc luciferase. This substrate diffuses from cells into the surrounding culture medium, where it is rapidly used by the NanoLuc Enzyme to produce a luminescent signal. The signal correlates with the number of viable cells, making the assay well suited for cytotoxicity studies.
Tox21 Assay Protocol Summary: The mixture of Hek293 cell suspension and reagents were dispensed at 600cells/6 ul/well in 1536-well tissue culture treated black solid bottom plates using a Multidrop dispenser. After the assay plates were incubated at a 37 C/5% CO2 incubator for 5 hours, 23 nL of compounds dissolved in DMSO, positive and negative controls was transferred to the assay plate by a pintool work station. The plates were incubated at 37 C for 40 hours. The luminescence intensity were measured at 0h, 8h, 16h, 24h, 32h and 40h time points using ViewLux plate reader during compound treatment.
% is set by controls: 0 for no effect and ±100 for the full control effect; potency is the fitted concentration of half-maximal effect.

Structure (SMILES)	max response	Potency
COC(=O)C1=C(C)NC(C)=C(C(=O)OC)C1c1ccccc1[N+](=O)[O-]	-16.8%	
CC1=CC(C)C(C=O)CC1 (stereo not given)	-0.371%	
OC[C@]1(O)OC[C@@H](O)[C@H](O)[C@@H]1O	0.06% and 3.11%	
CC(=O)N(CC(O)CO)c1c(I)c(C(=O)NCCO)c(I)c(C(=O)NCC(O)CO)c1I (stereo not given)	9.14%	
CCCN1CCCC[C@H]1C(=O)Nc1c(C)cccc1C	3.8%	
C/C=C(\C)C#N	-3.01%	
C=CCCCCCCCCC=O	-1.95%	
CCN(CC)CCNC(=O)c1cc(S(C)(=O)=O)ccc1OC	3.02%	
C[C@H](NC(CCc1ccccc1)C(=O)O)C(=O)N1CCC[C@H]1C(=O)O (stereo not given in full)	-70.9%	
N#Cc1ccc(C2CCCc3cncn32)cc1 (stereo not given)	8.46%	
CC(C)NCCCC1(C(N)=O)c2ccccc2-c2ccccc21	-19.1%	
C1OCOCO1	2.99%	
COc1ccc(CCN(C)CCCC(C#N)(c2cc(OC)c(OC)c(OC)c2)C(C)C)cc1OC (stereo not given)		23.9 µM (active)
CC(C[N+](C)(C)C)OC(N)=O (stereo not given)	4.17%	
Cn1cc(S(C)=O)c(=O)c2ccc(F)cc21 (stereo not given)	-13.8%	
CCCCCCCCCCCCN(CCCCCCCCCCCC)CCCCCCCCCCCC	0.0553%	
CC(C)NC(=O)NC(C)C	4.41%	
CN1C(=O)N(C)C(O)C1O (stereo not given)	1.97%	
O=[N+]([O-])c1ccc(F)cc1F	9.7%	
O=C(CCCN1CCC(O)(c2cccc(C(F)(F)F)c2)CC1)c1ccc(F)cc1		21.3 µM (active)

Structure (SMILES)	max response	Potency
c1ccc(CC2=NCCN2)cc1	-5.85%	
CCO/C([O-])=N/c1c[n+](N2CCOCC2)no1	5.08%	
NCCCNCCSP(=O)(O)O	3.52%	
N=C(N)c1ccc2cc(OC(=O)c3ccc(N=C(N)N)cc3)ccc2c1	1.38%	
CN1N=C(C(N)=O)CCC1=O	0.803%	
CCN1CCC[C@H]1CNC(=O)c1cc(S(N)(=O)=O)ccc1OC	-3.58%	
N[C@@H](C(=O)N[C@@H]1C(=O)N2C(C(=O)O)=C(Cl)CS[C@H]12)c1ccccc1	6.7%	
OCCOc1ccc(OCCO)cc1	19.3%	
Cc1[nH]c(=O)c(C#N)cc1-c1ccc2nccn2c1	5.99%	
Brc1c(NC2=NCCN2)ccc2nccnc12	-1.41%	
C=CCS(=O)(=O)O	0.443%	
CC(C)NCC(O)c1ccc(NS(C)(=O)=O)cc1 (stereo not given)	4.96%	
NCCc1cnc[nH]1	-0.307%	
C=C(C)C(=O)OCCCCCCCC(C)C	-8.22%	
CC(C)CNCC(C)C	0.947%	
c1ccc([C@H]2CN3CCSC3=N2)cc1	3.46%	
CN(C)CCCN1c2ccccc2CCc2ccc(Cl)cc21		34.7 µM (active) and 21.3 µM (active)
CC(=O)OC/C=C(\C)CC/C=C(\C)CCC=C(C)C	12.3% and 2.35%	
O=c1cc(-c2ccccc2)oc2ccccc12		11 µM (active) and 14.8 µM (active)
CC(C)c1cc2c(cc1S(=O)(=O)O)[C@@]1(C)CCC[C@@](C)(C(=O)O)[C@@H]1CC2	1.39%	
